The values that follow come from PubChem BioAssay.

Each structure is given as a SMILES string. Active and inactive are the calls of the source.

Assay [1] is described as follows: A549 cell viability effects, profiling panel, calcein-AM fluorescence, 48 h, basal (AID 1162). The conditions noted are these: higher = more signal.
A short description of assay [2]: adipocyte viability effects, profiling panel, cell-based, 3T3-L1 adipocytes, calcein-AM fluorescence, 48 h, basal (AID 1163). The conditions noted are these: 3T3-L1 adipocytes viability, higher = more signal.
Assay [3] in a line: HepG2 cell viability effects, profiling panel, calcein-AM fluorescence, 48 h, basal (AID 1164). As to conditions: higher = more signal.
Assay [4] in a line: MM1S cell viability effects, profiling panel, calcein-AM fluorescence, 48 h, basal (AID 1165).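 Further: viability of MM1S multiple myeloma cells under basal unstimulated conditions.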 As to conditions: higher = more signal.
A short description of assay [5]: basal RPMI8226 viability, no added stimulus, profiling panel, cell-based, calcein-AM fluorescence, 48 h, PK04 Diversity Set (AID 1166).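 Further: cells grown under basal conditions without added stimulus.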 As to conditions: RPMI8226 myeloma viability, higher = more signal.
Assay [6] can be described thus: basal HepG2 mitochondrial membrane potential changes, profiling panel, cell-based, JC-1 fluorescence, 24 h, 100 nL compound (AID 1167). As to conditions: higher = more signal.
A short description of assay [7]: basal 3T3-L1 adipocyte mitochondrial potential changes, profiling panel, cell-based, JC-1 fluorescence, 3T3-L1 adipocytes, 24 h, 100 nL compound (AID 1168). As to conditions: JC-1 mitochondrial fluorescence, higher = more signal, called active from +8 up or from −8 down.
Assay [8] in a line: basal RPMI8226 mitochondrial membrane potential changes, profiling panel, cell-based, JC-1 fluorescence, 24 h, 100 nL compound (AID 1169). As to conditions: RPMI8226 myeloma, JC-1 mitochondrial potential fluorescence, higher = more signal.
Assay [9] in a line: basal MM1S mitochondrial membrane potential changes, profiling panel, cell-based, JC-1 fluorescence, 24 h, 100 nL compound (AID 1170). The conditions noted are these: higher = more signal.
A short description of assay [10]: A549 lung cancer cell viability effects, profiling panel, resazurin fluorescence, 24 h, PK04 Diversity Set (AID 1171). The conditions noted are these: higher = more signal, called active from +8 up or from −8 down.
Further: test concentration not given here.

As to `COC(=O)[C@@]1(Cc2ccc(F)cc2)[C@H]2c3cc(C(=O)N(C)C)n(Cc4cccc5ccccc45)c3C[C@H]2CN1C(=O)c1ccccc1`, the z-score in assay [1] was -0.994; in assay [2], -0.296; in [3], 0.156; in assay [4] it was -0.0591; in assay [5], -0.489; in assay [6], -0.0443. The z-score in [7] is -2.25 (inactive); in [8], -0.207; in assay [9] it was -0.774; in assay [10], 0.0731 (inactive).

Take `CN1C(=O)C2C=CC(C(O)c3ccc(I)cc3)N(N(c3ccccc3)c3ccccc3)C2C1=O` (stereo not given): the z-score in [1] is -0.62; in assay [2], -1.15; in [3], -0.0518; in assay [4], -0.0182; in assay [5], -0.726; in [6], -0.994. Further, the z-score was -1.67 (inactive) in assay [7], -0.251 in assay [8], -0.752 in [9] and -0.614 (inactive) in assay [10].

Consider `O=C1OC[C@@H](c2ccccc2)n2cc(/C=C/c3ccccc3)cc21`, for which the z-score in [1] was -0.235; in assay [2], 1.75; in assay [3] it was -0.202; in [4], -0.472; in assay [5], -0.597; in assay [6], -0.564. Also, the z-score in assay [7] is 0.156 (inactive); in assay [8] it was -0.161; in assay [9], -0.735; in [10] it was 0.229 (inactive).

Consider `CCCCC=C[C@@H](NC(=O)C(C)(C)C)c1ccccc1`, for which the z-score was -2.66 in assay [1]; -0.688 in assay [2]; -5.19 in assay [3]; -3.26 in [4]; -4.72 in [5]; -4.78 in [6]. The z-score in assay [7] is -0.576 (inactive); in [8], -0.895; in assay [9], -2.82; in assay [10], -0.938 (inactive).

With `O=C1NC(=O)C2C1C=CC(C(O)C(O)CO)N2Nc1ccccn1` (stereo not given), the z-score was 0.159 in assay [1]; -0.28 in assay [2]; 2.19 in assay [3]; 0.434 in assay [4]; 0.476 in assay [5]; 0.361 in [6]. In addition, the z-score in assay [7] is 0.117 (inactive); in assay [8], -0.627; in assay [9], 0.123; in assay [10], -1.65 (inactive).

Turning to `C=CCNC(=O)[C@H]1[C@@H]2C(=O)O[C@@H](c3ccccc3)[C@@H](c3ccccc3)N2[C@@H](c2ccc(O)cc2)[C@]12C(=O)Nc1ccc(C#CCC(C(=O)OC)C(=O)OC)cc12`, the z-score in [1] was 0.33; in assay [2], -0.0589; in [3], 0.102; in [4] it was -2.95; in assay [5] it was -4.12; in assay [6], -0.922. For the same molecule, the z-score in [7] is -0.363 (inactive); in [8] it was -0.891; in assay [9], 0.111; in assay [10], 0.0955 (inactive).

For the molecule `COc1ccc([Si](C)(C)[C@@H]2[C@@H](CC(=O)N3CCC[C@H]3CO)O[C@]3(C(=O)N(Cc4cccc(N5C(=O)c6cccc7cccc5c67)c4)c4ccccc43)[C@H]2C)cc1`, the z-score was -1.07 in [1]; 1.29 in assay [2]; -3.23 in [3]; -2.44 in assay [4]; -4.33 in [5]; -0.907 in [6]. Besides, the z-score in [7] is 0.522 (inactive); in assay [8] it was -1.05; in assay [9], -1.01; in [10], -1.53 (inactive).

On to `C=C(CCCC)/C(=C/C[C@@H](OC(C)=O)c1cccc(OCCO)c1)c1cc(C(=O)OC)ccc1OC`, for which the z-score in [1] is 0.771; in assay [2], 0.204; in assay [3], 0.622; in assay [4], -2.41; in [5], -1.98; in assay [6] it was 1.44. The z-score in assay [7] is -0.288 (inactive); in assay [8], 0.186; in assay [9], -0.679; in assay [10] it was 1.25 (inactive).

Regarding `COc1ccc([Si](C)(C)[C@@H]2[C@@H](CC(=O)N(CCO)Cc3ccccc3)O[C@]3(C(=O)N(Cc4cccc(I)c4)c4ccccc43)[C@H]2C)cc1`, the z-score in [1] was -1.09; in assay [2], 1.05; in assay [3], -1.59; in assay [4], -2.55; in assay [5], -4.25; in assay [6] it was 0.198. Besides, the z-score in [7] was 1.5 (inactive); in assay [8], -1.2; in [9] it was -1.68; in assay [10] it was -2.97 (inactive).

Turning to `COc1cc(Cc2cc3c(c(-c4ccccc4)n2)[Si](C(C)C)(C(C)C)OC3)cc(OC)c1OC`, the z-score in [1] is 0.24; in assay [2], 0.609; in assay [3], -0.305; in assay [4], -0.537; in assay [5], -0.189; in assay [6], -0.591. The z-score was 0.323 (inactive) in [7], 0.138 in assay [8], 0.382 in [9] and 0.534 (inactive) in assay [10].

Take `CC(C)(C)OC(=O)CC[C@]1(C(N)=O)N=C(c2ccc(OCCCO)cc2)O[C@H]1c1ccccc1N=[N+]=[N-]`: the z-score in assay [1] was -0.263; in [2], -0.251; in [3] it was 0.934; in assay [4], 0.381; in assay [5], 0.882; in [6], -0.445. In addition, the z-score is -0.109 (inactive) in [7], -0.132 in [8], -1 in [9] and 0.066 (inactive) in assay [10].

Take `CN(C)CCCCCCNC(=O)[C@@H]1C[C@@H]2C(=O)N[C@@H](CCCC[N+](C)(C)C)C(=O)N2[C@@H]1c1cccc(OCCO)c1`: the z-score was -0.188 in [1]; -0.015 in assay [2]; 0.413 in assay [3]; 0.232 in assay [4]; 0.799 in [5]; 1.37 in assay [6]. The z-score is -0.225 (inactive) in assay [7], -0.567 in [8], 0.0992 in assay [9] and -0.646 (inactive) in assay [10].

Regarding `C=CCNC(=O)[C@H]1[C@@H]2C(=O)O[C@@H](c3ccccc3)[C@@H](c3ccccc3)N2[C@@H](c2ccc(O)cc2)[C@]12C(=O)Nc1ccccc12`, the z-score in assay [1] is 1.94; in assay [2], 0.816; in [3], 1.51; in assay [4], -0.0148; in assay [5], -0.836; in assay [6], -0.948. The z-score in assay [7] is -0.586 (inactive); in assay [8] it was 0.105; in assay [9], 0.24; in [10] it was 0.552 (inactive).

As for `COc1ccc(-c2cc3c(c(CCc4ccccc4)n2)[Si](C(C)C)(C(C)C)O[C@H]3c2ccccc2)cn1`, the z-score is 0.359 in [1]; -0.724 in assay [2]; 1.27 in assay [3]; -1.82 in assay [4]; -2.55 in assay [5]; -2.71 in [6]. Further, the z-score in [7] is -0.904 (inactive); in assay [8], -0.405; in assay [9] it was -0.622; in assay [10], 0.996 (inactive).

As to `COC(=O)C1=CC(CCCO)=CC(c2ccc(CN3CCCC3)cc2)N(C)C=C1C(=O)OC` (stereo not given), the z-score in assay [1] is 0.71; in assay [2] it was -0.0962; in assay [3], 0.204; in assay [4] it was 0.608; in [5] it was 0.433; in [6], 0.91. The z-score in [7] is 0.735 (inactive); in [8] it was 0.173; in assay [9] it was -0.537; in assay [10], -0.632 (inactive).
